B1: unnamed (peptide)
chain: ALRRRLPVTRSKINW
B2: unnamed (peptide)
chain: EVTPKVPERPSRRKT
B3: unnamed (peptide)
chain: RPKRRAPPPVPKKPS
B4: unnamed (peptide)
chain: RMVRRRPLRVQFSAR

target: AgAbp1; assay: SPOT peptide array binding signal intensity (averaged, normalized) (arbitrary units (background-subtracted, floor 0; scale differs between SH3 domains)); higher = stronger binding of the SH3 domain to the peptide
How it was run: (§1)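 Spot intensities were captured after detection with anti-GST antibody, an HRP-linked anti-mouse secondary and luminol, and quantified with Genespotter. The probes were GST-fused SH3 domains from four yeast species, produced in E. coli BL21(DE3), purified on glutathione Sepharose and incubated at 10 μg/ml overnight at 4°C on cellulose-bound synthetic 15-mer peptides with cysteines replaced by serines. Binding signal is the normalized, background-subtracted spot intensity averaged over replicates, and its arbitrary units differ between domains.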

Binder | SPOT peptide array binding signal intensity
B1 | 348
B3 | 5860
B4 | 341

target: AgBbc1; assay: as above
How it was run: as §1

Binder | SPOT peptide array binding signal intensity
B1 | 122
B3 | 1090
B4 | 152

target: AgBem1-D1; assay: as above
How it was run: as §1

Binder | SPOT peptide array binding signal intensity
B1 | 140
B3 | 166
B4 | 477

target: AgBzz1-D1; assay: as above
How it was run: as §1

Binder | SPOT peptide array binding signal intensity
B1 | 43
B3 | 3720
B4 | 102

target: AgBzz1-D2; assay: as above
How it was run: as §1

Binder | SPOT peptide array binding signal intensity
B1 | 60
B3 | 825
B4 | 93.5

target: AgCyk3; assay: as above
How it was run: as §1

Binder | SPOT peptide array binding signal intensity
B1 | 9.5
B3 | 1
B4 | 3

target: AgFus1; assay: as above
How it was run: as §1

Binder | SPOT peptide array binding signal intensity
B1 | 583
B3 | 63.5
B4 | 2500

target: AgHof1; assay: as above
How it was run: as §1

Binder | SPOT peptide array binding signal intensity
B1 | 71.8
B3 | 380
B4 | 44.8

target: AgHse1; assay: as above
How it was run: as §1

Binder | SPOT peptide array binding signal intensity
B1 | 1170
B3 | 294
B4 | 1410

target: AgLsb1; assay: as above
How it was run: as §1

Binder | SPOT peptide array binding signal intensity
B1 | 9.75
B3 | 1120
B4 | 16.5

target: AgLsb4; assay: as above
How it was run: as §1

Binder | SPOT peptide array binding signal intensity
B1 | 189
B3 | 313
B4 | 606

target: AgMyo5; assay: as above
How it was run: as §1

Binder | SPOT peptide array binding signal intensity
B1 | ≤ 0
B3 | 124
B4 | 2.5

target: AgNbp2; assay: as above
How it was run: as §1

Binder | SPOT peptide array binding signal intensity
B1 | 346
B3 | 4930
B4 | 1110

target: AgRvs167; assay: as above
How it was run: as §1

Binder | SPOT peptide array binding signal intensity
B1 | 19.5
B3 | 191
B4 | 10.8

target: AgSho1; assay: as above
How it was run: as §1

Binder | SPOT peptide array binding signal intensity
B1 | 79
B3 | 650
B4 | 634

target: AgSla1-D1-D2; assay: as above
How it was run: as §1

Binder | SPOT peptide array binding signal intensity
B1 | 840
B3 | 274
B4 | 284

target: AgSla1-D3; assay: as above
How it was run: as §1

Binder | SPOT peptide array binding signal intensity
B1 | 5.5
B3 | 577
B4 | 28.2

target: CaAbp1-D1; assay: as above
How it was run: as §1

Binder | SPOT peptide array binding signal intensity
B1 | 1340
B3 | 2320
B4 | 820

target: CaAbp1-D2; assay: as above
How it was run: as §1

Binder | SPOT peptide array binding signal intensity
B1 | 526
B3 | 4720
B4 | 810

target: CaBbc1; assay: as above
How it was run: as §1

Binder | SPOT peptide array binding signal intensity
B1 | 302
B3 | 1840
B4 | 247

target: CaBem1-D1; assay: as above
How it was run: as §1

Binder | SPOT peptide array binding signal intensity
B1 | 35
B3 | 78.5
B4 | 495

target: CaBzz1-D1; assay: as above
How it was run: as §1

Binder | SPOT peptide array binding signal intensity
B1 | 104
B3 | 7010
B4 | 202

target: CaBzz1-D2; assay: as above
How it was run: as §1

Binder | SPOT peptide array binding signal intensity
B1 | 151
B3 | 4680
B4 | 245

target: CaCyk3; assay: as above
How it was run: as §1

Binder | SPOT peptide array binding signal intensity
B1 | 53.5
B3 | 55
B4 | 104

target: CaFus1; assay: as above
How it was run: as §1

Binder | SPOT peptide array binding signal intensity
B1 | 1200
B3 | 350
B4 | 3490

target: CaHof1; assay: as above
How it was run: as §1

Binder | SPOT peptide array binding signal intensity
B1 | 1
B3 | 0.5
B4 | 2.5

target: CaHse1; assay: as above
How it was run: as §1

Binder | SPOT peptide array binding signal intensity
B1 | 60
B3 | 666
B4 | 464

target: CaLsb1; assay: as above
How it was run: as §1

Binder | SPOT peptide array binding signal intensity
B1 | 1.5
B3 | ≤ 0
B4 | 12.5

target: CaLsb4; assay: as above
How it was run: as §1

Binder | SPOT peptide array binding signal intensity
B1 | 195
B3 | 2700
B4 | 1050

target: CaMyo5; assay: as above
How it was run: as §1

Binder | SPOT peptide array binding signal intensity
B1 | 5.5
B3 | 2.5
B4 | 58

target: CaNbp2; assay: as above
How it was run: as §1

Binder | SPOT peptide array binding signal intensity
B1 | 712
B3 | 3680

target: CaRvs167; assay: as above
How it was run: as §1

Binder | SPOT peptide array binding signal intensity
B1 | 48.5
B3 | 127

target: CaRvs167-3; assay: as above
How it was run: as §1

Binder | SPOT peptide array binding signal intensity
B1 | 197
B3 | 170

target: CaSho1; assay: as above
How it was run: as §1

Binder | SPOT peptide array binding signal intensity
B1 | 1180
B3 | 236

target: CaSla1-D1-D2; assay: as above
How it was run: as §1

Binder | SPOT peptide array binding signal intensity
B1 | 491
B3 | 3850

target: CaSla1-D3; assay: as above
How it was run: as §1

Binder | SPOT peptide array binding signal intensity
B1 | 11.5
B3 | 920

target: ScAbp1; assay: as above
How it was run: as §1

Binder | SPOT peptide array binding signal intensity
B1 | 59
B3 | 3840

target: ScBbc1; assay: as above
How it was run: as §1

Binder | SPOT peptide array binding signal intensity
B1 | 45.5
B3 | 835

target: ScBem1-D1; assay: as above
How it was run: as §1

Binder | SPOT peptide array binding signal intensity
B1 | 20
B3 | 69

target: ScBzz1-D1; assay: as above
How it was run: as §1

Binder | SPOT peptide array binding signal intensity
B1 | 23
B3 | 1610

target: ScBzz1-D2; assay: as above
How it was run: as §1

Binder | SPOT peptide array binding signal intensity
B1 | 27
B3 | 75.5

target: ScCyk3; assay: as above
How it was run: as §1

Binder | SPOT peptide array binding signal intensity
B1 | 160
B3 | 17.5

target: ScFus1; assay: as above
How it was run: as §1

Binder | SPOT peptide array binding signal intensity
B1 | 784
B3 | 42.5

target: ScHof1; assay: as above
How it was run: as §1

Binder | SPOT peptide array binding signal intensity
B1 | 2.5
B3 | 0.5

target: ScHse1; assay: as above
How it was run: as §1

Binder | SPOT peptide array binding signal intensity
B1 | 1800
B3 | 432

target: ScLsb1; assay: as above
How it was run: as §1

Binder | SPOT peptide array binding signal intensity
B1 | 26.8
B3 | 819

target: ScLsb2; assay: as above
How it was run: as §1

Binder | SPOT peptide array binding signal intensity
B1 | 15.5
B3 | 796

target: ScLsb3; assay: as above
How it was run: as §1

Binder | SPOT peptide array binding signal intensity
B1 | 658
B3 | 3720

target: ScLsb4; assay: as above
How it was run: as §1

Binder | SPOT peptide array binding signal intensity
B1 | 25
B3 | 95

target: ScMyo3; assay: as above
How it was run: as §1

Binder | SPOT peptide array binding signal intensity
B1 | 3.5
B3 | 705

target: ScMyo5; assay: as above
How it was run: as §1

Binder | SPOT peptide array binding signal intensity
B1 | 3.5
B3 | 471

target: ScNbp2; assay: as above
How it was run: as §1

Binder | SPOT peptide array binding signal intensity
B1 | 616
B3 | 5640

target: ScPex13; assay: as above
How it was run: as §1

Binder | SPOT peptide array binding signal intensity
B1 | 2.25
B3 | 482

target: ScRvs167; assay: as above
How it was run: as §1

Binder | SPOT peptide array binding signal intensity
B1 | 155
B3 | 1640

target: ScSho1; assay: as above
How it was run: as §1

Binder | SPOT peptide array binding signal intensity
B1 | 1460
B3 | 2030

target: ScSla1-D1-D2; assay: as above
How it was run: as §1

Binder | SPOT peptide array binding signal intensity
B1 | 713
B3 | 3510

target: ScSla1-D3; assay: as above
How it was run: as §1

Binder | SPOT peptide array binding signal intensity
B1 | 23
B3 | 896

target: SpAbp1-D1; assay: as above
How it was run: as §1

Binder | SPOT peptide array binding signal intensity
B1 | 794
B3 | 3020

target: SpBbc1; assay: as above
How it was run: as §1

Binder | SPOT peptide array binding signal intensity
B1 | 10
B3 | 115

target: SpBzz1-D1; assay: as above
How it was run: as §1

Binder | SPOT peptide array binding signal intensity
B1 | 381
B3 | 1740

target: SpBzz1-D2; assay: as above
How it was run: as §1

Binder | SPOT peptide array binding signal intensity
B1 | 0.5
B2 | ≤ 0
B3 | 713

target: SpCyk3; assay: as above
How it was run: as §1

Binder | SPOT peptide array binding signal intensity
B1 | 69.5
B2 | 0.75
B3 | 4

target: SpHof1; assay: as above
How it was run: as §1

Binder | SPOT peptide array binding signal intensity
B1 | 357
B2 | 25.4
B3 | 374

target: SpHof1-2; assay: as above
How it was run: as §1

Binder | SPOT peptide array binding signal intensity
B1 | 80.8
B2 | 74.4
B3 | 43.2

target: SpHof1-3; assay: as above
How it was run: as §1

Binder | SPOT peptide array binding signal intensity
B1 | 790
B2 | 73.8
B3 | 972

target: SpHse1; assay: as above
How it was run: as §1

Binder | SPOT peptide array binding signal intensity
B1 | 766
B2 | 51.2
B3 | 221

target: SpLsb1; assay: as above
How it was run: as §1

Binder | SPOT peptide array binding signal intensity
B1 | 16.2
B2 | 1550
B3 | 1830

target: SpLsb4; assay: as above
How it was run: as §1

Binder | SPOT peptide array binding signal intensity
B1 | 553
B2 | 6800
B3 | 925

target: SpMyo1; assay: as above
How it was run: as §1

Binder | SPOT peptide array binding signal intensity
B1 | 10.2
B2 | 4.25
B3 | 687

target: SpNbp2; assay: as above
How it was run: as §1

Binder | SPOT peptide array binding signal intensity
B1 | 716
B2 | 9.5
B3 | 173

target: SpPex13; assay: as above
How it was run: as §1

Binder | SPOT peptide array binding signal intensity
B1 | 23
B2 | ≤ 0
B3 | 220

target: SpRvs167; assay: as above
How it was run: as §1

Binder | SPOT peptide array binding signal intensity
B1 | 72.5
B2 | 1310
B3 | 1300

target: SpSla1-D1-D2; assay: as above
How it was run: as §1

Binder | SPOT peptide array binding signal intensity
B1 | ≤ 0
B2 | 48.5
B3 | 1490

target: SpSla1-D3; assay: as above
How it was run: as §1

Binder | SPOT peptide array binding signal intensity
B1 | 41.5
B2 | 2
B3 | 2
